Measured values from PubChem BioAssay (NCATS).
Inconclusive results are not listed. Entries that show only a call come without a potency. Values without a mark were called inactive. Activity calls are given as the source filed them. Calls come from the whole dose curve; as a rule, active = well fitted curve in the direction sought with a large enough effect; inconclusive = small, poorly fitted or top-dose-only effect, or another doubt; inactive = no such curve, though single readings can be large; an effect the other way counts as inactive or inconclusive.

How the values were obtained:
[1] = molecular target: Cellular tumor antigen p53 (Homo sapiens) (UniProt P04637); assay: Primary qHTS for small molecule compounds that upregulate eGFP-tagged delta133p53alpha (in N-terminal) cells. (AID 2060322); conditions: NCI-H358 eGFP-delta133p53alpha fluorescence, 24 h; activation: active compounds read high; note: nearly all actives have a fitted effect of over 75% in size; note: potency is the fitted concentration of half-maximal effect;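 for activation: cells pre-induced with doxycycline then dosed without doxycycline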
Sequence of Cellular tumor antigen p53 (Homo sapiens) (P04637 whole entry, looked up): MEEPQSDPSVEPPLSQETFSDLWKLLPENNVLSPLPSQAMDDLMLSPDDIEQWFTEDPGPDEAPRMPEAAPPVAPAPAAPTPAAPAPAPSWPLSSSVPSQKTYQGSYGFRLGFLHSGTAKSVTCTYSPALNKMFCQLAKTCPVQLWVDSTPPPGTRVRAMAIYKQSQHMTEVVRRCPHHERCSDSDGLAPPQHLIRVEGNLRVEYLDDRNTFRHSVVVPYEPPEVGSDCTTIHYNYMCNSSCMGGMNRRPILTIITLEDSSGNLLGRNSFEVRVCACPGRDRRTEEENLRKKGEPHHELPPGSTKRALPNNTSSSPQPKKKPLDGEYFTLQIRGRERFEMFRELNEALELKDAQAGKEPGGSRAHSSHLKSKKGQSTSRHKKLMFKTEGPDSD
Procedure, shortened: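 NCI-H358 cells pre-induced 24 h with 10 ng/ml doxycycline for eGFP-delta133p53alpha, plated dox-free and exposed 24 h at 37C to titrated compounds. Fixed, Hoechst-stained; gated GFP peak intensity by laser scanning cytometry, normalized to DMSO (0%) and 57.5 uM 5-azacytidine (100%).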

[2] = molecular target: Aldehyde dehydrogenase, mitochondrial (Homo sapiens) (UniProt P05091); assay: qHTS for Inhibitors of the Aldehyde Dehydrogenase Family (ALDH2) Primary screen (AID 2061308); conditions: ALDH2 enzyme inhibition qHTS, 1536-well; series mostly up to 56 µM; note: nearly all actives have a fitted effect of over 55% in size
[3] = molecular target: Retinaldehyde dehydrogenase 3 (Homo sapiens) (UniProt P47895); assay: qHTS for Inhibitors of the Aldehyde Dehydrogenase Family (ALDH1A3) Primary screen (AID 2061315); conditions: ALDH inhibition qHTS; series mostly up to 56 µM

SMILES | activation [1] | Potency [2] | Potency [3] | Potency [1] | activity change, negative = inhibition [2] | activity change, negative = inhibition [3]
C[C@]1(O)CC[C@@H]2C(C(=O)O)=CO[C@@H](O[C@@H]3O[C@H](COC(=O)c4ccc(O)cc4)[C@@H](O)[C@H](O)[C@H]3O)[C@@H]21 | 0.893% | inactive | inactive |  |  | 
C/C1=C\[C@@H](C)C[C@@H](C)[C@@H](Cc2cnco2)OC(=O)/C(C)=C/[C@@H](C)C[C@@H](C)[C@@H](Cc2cnco2)OC1=O | 0% | inactive | inactive |  |  | 
CCN1CCN(Cc2ccc(NC(=O)c3ccc(C)c(Oc4ccnc5[nH]ccc45)c3)cc2C(F)(F)F)CC1 |  | inactive | inactive | 14.8 µM (active) |  | 
Cn1c(=O)c(F)c(Nc2ccc(I)cc2F)c2c(=O)n(CC(O)CO)cnc21 (stereo not drawn) | 14.3% | inactive | inactive |  |  | 
COCC(c1ccc(C(F)(F)F)cc1)N1CCN(C2(C)CCN(C(=O)c3c(C)ncnc3C)CC2)CC1C (stereo not drawn) | 12.4% | inactive | inactive |  |  | 
CN1C(=O)c2ccccc2-n2c(nc3ccccc3c2=O)[C@@]12O[C@H]2c1ccccc1 | 13% | inactive | inactive |  |  | 
CC(=O)NC[C@H]1CN(c2ccc(N3CCN(C(=O)CO)CC3)c(F)c2)C(=O)O1 | 11.6% | inactive | inactive |  |  | 
CC(C)(O)c1ccc2c(c1)C(O)CC1C(C)(C(=O)O)CCCC21C (stereo not drawn) | 5.34% | inactive | inactive |  |  | 
C[C@@H]1CC[C@]2(C(=O)O)CC[C@]3(C)C(=CCC4[C@@]5(C)C[C@@H](O)[C@H](O)[C@@](C)(CO)C5CC[C@]43C)C2[C@]1(C)O (stereo partly drawn) | 29.5% | inactive | inactive |  |  | 
C/C=C(\C)C(=O)OCC1OC(OC2OC(CO)C(O)C(O)C2O)C(O)C(O)C1O (stereo not drawn) | -16.8% | inactive | inactive |  |  | 
C/C=C/C=C/C(O)=C1/C(=O)[C@]2(C)C(=O)[C@@](C)(O)[C@H]1[C@H]([C@@]1(C)OC(=O)C(C)=C1O)[C@H]2C(=O)CC/C=C/C | -10.7% | inactive | inactive |  |  | 
COC(=O)C1C(O)CCC2CN3CCc4c([nH]c5ccccc45)C3CC21 (stereo not drawn) | 23.2% | inactive | inactive |  |  | 
C=C1C[C@@]23CC[C@@H]4[C@](C)(C(=O)O)CCC[C@@]4(C)C2=CC[C@H]1C3 | 0.763% | inactive | inactive |  |  | 
C[C@]12CC[C@@H]3c4ccc(O)cc4CC[C@H]3[C@@H]1C[C@@H](O[C@@H]1O[C@H](C(=O)O)[C@@H](O)[C@H](O)[C@H]1O)[C@@H]2O | -6.33% | inactive | inactive |  |  | 
CCn1cc(NC(=S)Nc2cc(Cl)ccc2OC)c(C(N)=O)n1 | -5% | inactive | inactive |  |  | 
CC1CC(=O)C2C(O)(C1)CC(O)C13OC1c1c(O)cccc1C(=O)C23O (stereo not drawn) | -1.53% | inactive | inactive |  |  | 
O=C(OCC1=CC(Cl)C(O)C(OC(=O)c2ccccc2)C1O)c1ccccc1 (stereo not drawn) | -22.9% | inactive | inactive |  |  | 
COc1ccc(CNC(=O)c2cc(-c3cncc(C)c3)ncc2-c2nccs2)nc1OC | 0.477% | inactive | inactive |  |  | 
COC(=O)[C@H](Cc1ccc([N+](=O)[O-])cc1)NC(=O)c1cccc2ccccc12 | 11.5% | inactive | inactive |  |  | 
COc1c(-c2ccc(O)cc2)cc(OC)c2c1oc1cc(O)c(OC3OC(CO)C(O)C3O)cc12 (stereo not drawn) | 1.79% | inactive | inactive |  |  | 
C/C=C(\C)C(=O)OC[C@H]1O[C@@H](O[C@H]2[C@@H](O[C@H]3O[C@H](CO)[C@@H](O)[C@H](O)[C@H]3O[C@@H]3O[C@H](CO)[C@@H](O)[C@H](O)[C@H]3O)O[C@H](COC(=O)/C(C)=C/C)[C@@H](O)[C@@H]2O)[C@H](O)[C@@H](O)[C@@H]1O | -8.4% | inactive | inactive |  |  | 
CC1CCC2(C(=O)OC3OC(CO)C(O)C(O)C3O)CCC3(C(=O)O)C(=CCC4C5(C)CCC(OC6OC(C)C(O)C(O)C6O)C(C)(C)C5CCC43C)C2C1C (stereo not drawn) | -10.7% | inactive | inactive |  |  | 
COc1cc(O[C@@H]2O[C@H](CO)[C@@H](O)[C@H](O)[C@H]2O)c(CCC(=O)OC[C@H]2O[C@@H](Oc3cc(OC)c(C4OC(=O)C(C)(O)C4O)cc3CCC(=O)O)[C@H](O)[C@@H](O)[C@@H]2O)cc1C1OC(=O)C(C)(O)C1O (stereo partly drawn) | -6.11% | inactive | inactive |  |  | 

SMILES | activation [1] | Potency [2] | Potency [3] | Potency [1] | activity change, negative = inhibition [2] | activity change, negative = inhibition [3]
Cc1cc(C(=O)N2Cc3cnn(C)c3Nc3ccccc32)ccc1CNC(=O)N1CCN(Cc2cc(O)cc(O)c2)CC1 | -7.16% | inactive | inactive |  |  | 
O=C(OC[C@H]1O[C@H](O[C@]2(CO)O[C@H](CO)[C@@H](O)[C@@H]2O)[C@H](O)[C@@H](O)[C@@H]1O)c1ccc(O)cc1 | -2.68% | inactive | inactive |  |  | 
CC1C(=O)CC2C3CCC(C(=O)O)C12CC3(C)CO (stereo not drawn) | 9.92% | inactive | inactive |  |  | 
CC1(C)CC[C@]2(C(=O)O[C@@H]3O[C@H](CO)[C@@H](O)[C@H](O)[C@H]3O)CC[C@]3(C)C(=CCC4[C@@]5(C)C[C@@H](O)[C@H](O)[C@](C)(C=O)C5CC[C@]43C)[C@@H]2[C@@H]1O (stereo partly drawn) | -0.893% | inactive | inactive |  |  | 
C=C1CCC2[C@](C)(CCC[C@@]2(C)C=O)[C@H]1CC/C(C)=C/CO (stereo partly drawn) | 11.5% | inactive | inactive |  |  | 
C=C1CC2C3(C)C(O)CC(=O)C(C)(C)C3C(O)C(OC(C)=O)C2(C)C2C(=O)OC(C)(C(=O)OC)C(=O)C12C (stereo not drawn) | 27.5% | inactive | inactive |  |  | 
C=C1[C@@H]2CC[C@@]3(C)[C@H](c4ccoc4)OC(=O)C[C@]13O[C@H]1CC(=O)C(C)(C)[C@H](CC(=O)OC)[C@]12C | -26.7% | inactive | inactive |  |  | 
CC1=C2C[C@@]3(C)C(CCC[C@@H]3C)C(O)C2(O)OC1=O (stereo partly drawn) | 0% | inactive | inactive |  |  | 
C/C=C(\C)C(=O)O[C@@H]1CC2[C@@H](CC=C3C[C@@H](O[C@H]4C[C@H](OC)[C@H](O[C@H]5C[C@H](OC)[C@H](O[C@@H]6O[C@H](C)[C@@H](O[C@H]7C[C@H](OC)[C@H](O[C@@H]8O[C@H](CO)[C@@H](O)[C@H](O)[C@H]8O)[C@@H](C)O7)[C@H](OC)[C@H]6O)[C@@H](C)O5)[C@@H](C)O4)CC[C@@]32C)[C@@]2(O)CC[C@H](C(C)=O)[C@@]12C (stereo partly drawn) | 9.92% |  |  |  | 12% [at 11.2 µM] | 11% [at 11.2 µM]
C/C=C(/COC(=O)/C(C)=C/C)C(=O)OC(CC)c1ccc(OC)c(OC)c1 (stereo not drawn) | -15.2% | inactive | inactive |  |  | 
COc1cccc(NCCC2(c3ccccc3)CC(C)(C)OC(C)(C)C2)c1 |  | inactive | inactive | 21.7 µM (active) |  | 
N#Cc1ccc2ncnc(NCCc3ccccc3)c2c1 | -3.57% | inactive | inactive |  |  | 
Cc1ccccc1CN1C2=NCCN2C(=O)C2=C1CCN(Cc1ccccc1)C2 | 29% | inactive | inactive |  |  | 
C[C@@H]1O[C@@H](O[C@@H]2[C@@H](O)[C@@H](O)[C@H](O[C@@H]3[C@@H](O)[C@@H](O[C@]4(CO)O[C@H](CO)[C@@H](O)[C@@H]4OC(=O)/C=C/c4ccc(O)cc4)O[C@H](CO)[C@H]3OC(=O)/C=C/c3ccc(O)cc3)O[C@H]2C)[C@H](O)[C@H](O)[C@H]1O | 3.82% | inactive | inactive |  |  | 
CC1(C)CC[C@]2(C(=O)O)[C@H](O)C[C@]3(C)C(=CCC4[C@@]5(C)CC[C@H](O[C@@H]6O[C@H](CO[C@@H]7OC[C@H](O)[C@H](O)[C@H]7O[C@@H]7OC[C@@H](O)[C@H](O)[C@H]7O)[C@@H](O)[C@H](O)[C@H]6O[C@@H]6O[C@H](CO)[C@@H](O)[C@H](O)[C@H]6O)C(C)(C)C5CC[C@]43C)[C@@H]2C1 (stereo partly drawn) | -17.6% | inactive | inactive |  |  | 
CC(C)(O)c1ccc2c(c1)C(=O)CC1[C@](C)(CO)CCC[C@]21C (stereo partly drawn) | 26.8% | inactive | inactive |  |  | 
CC1=CC(=O)C2C(C)(C)CCC[C@]2(C)[C@H]1CO (stereo partly drawn) | -3.82% | inactive | inactive |  |  | 
CC(C)=CCC[C@](C)(O)[C@H]1CC[C@]2(C)[C@@H]1[C@H](O)CC1[C@@]3(C)CC[C@H](O)C(C)(C)C3[C@@H](O[C@@H]3O[C@H](CO)[C@@H](O)[C@H](O)[C@H]3O[C@@H]3OC[C@@H](O)[C@H](O)[C@H]3O)C[C@]12C (stereo partly drawn) | -16.8% | inactive | inactive |  |  | 
Cc1ccc2c(c1)c1c(n2CCc2ccc(C)nc2)CCN(C)C1 | 14.3% | inactive | inactive |  |  | 
CN[C@H](C(=O)N[C@H](C(=O)N(C)[C@H](/C=C(\C)C(=O)O)C(C)C)C(C)(C)C)C(C)(C)c1ccccc1 | 15.8% | inactive | inactive |  |  | 
O=[N+]([O-])c1cccc2[nH]c(CNc3nc(N4CCOCC4)nc4c3ncn4-c3ccsc3)nc12 |  | inactive | inactive | 0.301 µM (active) |  | 
C=CC(C)(O)CC/C=C(/C)C(=O)OC1C(OC2OCC(OC3OC(CO)C(O)C(O)C3O)C(OC3OCC(O)C(OC4OC(C)C(O)C(O)C4O)C3O)C2O)COC(OC(=O)C23CCC(C)(C)CC2C2=CCC4C5(C)CCC(OC6OC(CO)C(OC7OC(CO)C(O)C(OC8OCC(O)C(O)C8O)C7O)C(O)C6O)C(C)(C)C5CCC4(C)C2(C)CC3O)C1O (stereo not drawn) | -12.2% |  |  |  | 0.572% [at 11.2 µM] | 8.04% [at 11.2 µM]
Cc1nc(NC(=O)N2CCCC2C(N)=O)sc1-c1csc(C(C)(C)C)n1 (stereo not drawn) | 16.1% | inactive | inactive |  |  | 
